High-throughput results from PubChem BioAssay.
Hits are enriched below; roughly 5.1% of the tested compounds scored in any of these assays.
NR3A LBD binder – binders of NR3A ligand-binding domain, primary screen, biophysical, differential scanning fluorimetry, uHTS; Glutamate receptor ionotropic, NMDA 3A (GRIN3A) ligand-binding domain; NR3A LBD differential scanning fluorimetry, Tm shift; 0% = protein alone, 100% = glycine-bound protein; Tm shift relative to glycine control, % at 25 µM; 340,000 compounds, 2.5% hits; AID 1259313, 2017;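 active = melting temperature shift of at least 10% of the positive control shift, at one fixed dose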
CRFR2-BP ag – agonists of CRF-BP/CRF-R2 complex, primary screen, cell-based, HEK293, calcium dye fluorescence, uHTS; CRF-binding protein / CRF receptor 2 complex (human); calcium dye fluorescence (FLIPR); percent of saturating CRF peptide response; activation, % at 13.2 µM; 350,000 compounds, 0.46% hits; AID 588473, 2011;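 active = activation of at least 50%, plus an integration ratio under a set limit after plate pattern correction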;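 also: plate controls were neutral control wells without compound for no effect and CRF at EC100 for full effect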
CRFR2-BP antag – antagonists of CRF-BP/CRF-R2 complex, primary screen, cell-based, HEK293, calcium dye fluorescence, uHTS | CRF-induced calcium fluorescence | inhibition, % at 11.8 µM | 350,000 compounds, 0.59% hits;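 active = inhibition of the ligand-induced calcium signal above about 50% at the single tested concentration, limit read from the data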
TMEM16A inh – TMEM16A chloride channel inhibitors, primary screen, cell-based, HTS | HEK293 TMEM16A/YFP iodide influx fluorescence, ionomycin | Anoctamin-1 (Mus musculus), Q8BHY3 | 310,000 compounds, 1.2% hits | normalized B-score (activity score, 25-100; higher = stronger inhibition) at 10 µM | AID 588511, 2011;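 active = ratio plate-corrected score three or more library SD toward inhibition, starting fluorescence score within five deviations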;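 also: score derived from kinetic fluorescence span divided by baseline fluorescence per well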
Target sequence (Q8BHY3 whole entry, looked up): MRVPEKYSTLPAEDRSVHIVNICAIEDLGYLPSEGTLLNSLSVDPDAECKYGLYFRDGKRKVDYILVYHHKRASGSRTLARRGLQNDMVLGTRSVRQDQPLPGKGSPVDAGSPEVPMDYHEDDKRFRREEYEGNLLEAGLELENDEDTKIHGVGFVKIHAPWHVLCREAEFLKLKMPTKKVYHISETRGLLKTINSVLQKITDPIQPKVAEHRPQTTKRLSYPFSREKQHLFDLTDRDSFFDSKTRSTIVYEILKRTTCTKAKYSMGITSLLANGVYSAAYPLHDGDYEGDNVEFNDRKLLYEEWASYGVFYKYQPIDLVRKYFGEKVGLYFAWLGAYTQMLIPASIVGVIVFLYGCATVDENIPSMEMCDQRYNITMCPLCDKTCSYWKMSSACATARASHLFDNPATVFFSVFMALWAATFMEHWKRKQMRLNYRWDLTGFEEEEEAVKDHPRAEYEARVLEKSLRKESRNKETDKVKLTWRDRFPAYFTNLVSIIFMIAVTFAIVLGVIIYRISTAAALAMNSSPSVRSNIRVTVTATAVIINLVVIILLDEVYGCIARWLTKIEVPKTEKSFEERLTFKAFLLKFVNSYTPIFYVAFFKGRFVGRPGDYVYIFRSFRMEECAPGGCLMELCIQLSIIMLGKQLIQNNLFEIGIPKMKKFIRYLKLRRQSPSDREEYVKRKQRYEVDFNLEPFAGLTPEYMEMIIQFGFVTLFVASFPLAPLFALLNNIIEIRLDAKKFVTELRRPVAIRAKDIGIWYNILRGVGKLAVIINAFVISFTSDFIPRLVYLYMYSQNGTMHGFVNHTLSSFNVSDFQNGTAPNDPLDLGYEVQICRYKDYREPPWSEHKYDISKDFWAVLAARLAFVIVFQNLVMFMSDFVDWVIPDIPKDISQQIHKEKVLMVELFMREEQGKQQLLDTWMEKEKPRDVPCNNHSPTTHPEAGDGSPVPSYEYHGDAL
ANO1 activ – TMEM16A chloride channel activators or potentiators, primary screen, cell-based, HTS; B-score at 10 µM; AID 623877, 2012; HEK293 TMEM16A/YFP-H148Q/I152L, iodide quench fluorescence; active compounds read low; 340,000 compounds, 0.3% hits;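 active = fluorescence-ratio B-score plate-corrected deviation score at least 3 library SD below zero, with starting fluorescence score within 5 deviations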;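 also: channel opened by trigger with iodide after compound preincubation; score built on the fluorescence ratio of max minus min over baseline; more negative score means more quench and so TMEM16A activation or potentiation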
MPTP inh – mitochondrial permeability transition pore inhibitors, primary screen, biochemical, isolated mouse mitochondria, absorbance; Ca2+ swelling absorbance, 30 min; inhibition, % at 10 µM; 360,000 compounds, 1.4% hits;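 active = inhibition of 50% or more, scaled per plate between neutral and stimulator controls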;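 also: 0% = DMSO wells given calcium and 100% = 1 mM EGTA wells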
MPTP counter – fluorescence retest of MPTP screen hits in isolated mitochondria, single concentration; AID 624504, 2012; inhibition, % at 10 µM; 5,000 compounds, 78% hits; membrane potential, Rhodamine 123 fluorescence; shares compounds with MPTP inh; in the data active = inhibition above about 22%;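 also: 0% = DMSO vehicle and 100% = positive control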
MPTP swell DR – mitochondrial permeability transition pore inhibitors, dose response, biochemical, absorbance, uHTS hits. AID 651561, 2012. isolated mitochondria swelling. shares compounds with MPTP inh. 780 compounds, 58% hits. IC50, µM; in the data active = IC50 below about 20 µM
MPTP cs DR – fluorescent counter-screen in isolated mitochondria, dose response, counter-screen for MPTP inhibitor project, biochemical, fluorescence, uHTS hits; shares compounds with MPTP inh; isolated mitochondria counterscreen, fluorescence read-out; IC50, µM; 780 compounds, 49% hits; AID 651564, 2012; in the data active = IC50 below about 80 µM
* = called active by the depositor; i = inactive; nt = no result shown.

SMILES | NR3A LBD binder | CRFR2-BP ag | CRFR2-BP antag | TMEM16A inh | ANO1 activ | MPTP inh | MPTP counter | others
O=C(NCc1ccccc1)c1sc(=S)n2c1[nH]c(=O)c1ccccc12 | 11.7* | 49.0 | 30.1 | i | i | 85.8* | 88.6*
CCOC(=O)c1sc(NC(=O)c2cc(-c3ccccc3C)nc3ccccc23)c(C#N)c1C | 24.3* | 42.9 | 19.8 | 100* | i | 111.6* | 87.2*
CN(C)CC1CCCCC1C1(O)c2ccccc2CSc2sccc21 (stereo unspecified) | 0.0 | 19.8 | -23.5 | i | i | 56.7* | -5.2 | MPTP swell DR=17.5*;MPTP cs DR=>80
O=C(Nc1ncc(S(=O)(=O)c2ccc([N+](=O)[O-])cc2)s1)c1cccc2ccccc12 | 10.8* | 112.4* | -70.5 | 25* | -5.34* | 54.1* | 79.0*
O=[N+]([O-])c1ccc(O)c(C2=NNC(c3ccccc3F)C2)c1 (stereo unspecified) | 6.9 | 30.9 | -9.1 | 100* | i | 88.8* | 85.1*
CN1CCN(C(c2ccccc2)c2ccc(Cl)cc2)CC1 (stereo unspecified) | 3.3 | -2.6 | -17.0 | i | i | 38.2 | nt
Cc1ccc2nc(CCl)[n+]([O-])c(-c3ccccc3)c2c1 | 0.3 | -0.6 | 2.8 | i | i | 0.0 | nt
Nc1nonc1C(=O)NCCN=Cc1cc(Cc2ccccc2)cc(Br)c1O | 1.6 | 0.7 | 24.0 | i | i | 63.5* | 31.3*
O=Nc1c(-c2cccc([N+](=O)[O-])c2)nc2ncccn12 | nt | nt | nt | i | nt | 2.1 | nt
COc1ccc(-c2cc3c(=O)n(CC(=O)Nc4cccc(Cl)c4)ncn3n2)cc1 | -2.4 | 0.6 | -15.2 | i | i | 5.6 | nt
COc1ccc(CNC(=O)c2cc3c(C)nc4ccccc4c3o2)c(OC)c1 | -1.0 | -5.5 | 57.6* | i | nt | 73.4* | 96.2*
Cn1ncc2c(=S)nc(Cl)[nH]c21 | -0.9 | -2.1 | 12.2 | nt | i | 0.3 | nt
COc1ccc2c(c1OC)C(=O)OC2Nc1ccccn1 (stereo unspecified) | 0.1 | -3.0 | 2.3 | i | i | -1.7 | nt
CCCCCN(C(=O)CCC(=O)OCc1cccc(C)c1)c1c(N)n(CCCC)c(=O)[nH]c1=O | -1.3 | 0.1 | 17.7 | i | i | 0.7 | nt
Cn1c(=O)c2c(SCC(=O)N3CCCc4ccccc43)nc(CC(C)(C)C)nc2n(C)c1=O | -1.2 | 2.1 | 2.7 | i | i | 62.5* | -6.6
O=C(Nc1ccc(F)c(Cl)c1)Nc1ccc(Cl)cn1 | -1.2 | -0.2 | -13.3 | i | i | 87.4* | 96.3*
CCN(CC)C(=O)C1=C(C)N(CCC2=CCCCC2)C(=O)C(CC(=O)NCCCN(C)C)C1 (stereo unspecified) | nt | -0.3 | 11.9 | nt | nt | 0.5 | nt
Cc1cc(C(=O)CSc2nc(N)cc(=O)[nH]2)c(C)n1CC1CCCO1 (stereo unspecified) | 0.9 | -2.2 | -10.9 | nt | i | 0.3 | nt
FC(F)(F)c1cc(CO[C@@H]2CCCN[C@@H]2c2ccccc2)cc(C(F)(F)F)c1 | 0.3 | 2.9 | -20.6 | i | i | 103.1* | -20.0 | MPTP swell DR=4.33*;MPTP cs DR=54.4*
O=[N+]([O-])c1ccc(N2CCN(C(=S)Nc3cccc(F)c3)CC2)cc1 | -1.2 | -1.8 | 5.3 | i | i | 54.7* | 57.5*
CC(C)[C@H](NC(=O)c1ccc([N+](=O)[O-])cc1Cl)C(=O)N1CCN(C/C=C/c2ccccc2)CC1 | -2.0 | 0.1 | -5.2 | nt | i | 0.0 | nt
CCOc1ccc(N/N=C(/C#N)C(N)=O)cc1 | -5.3 | -0.4 | 6.1 | i | i | 0.8 | nt
